GLP1R cytotox – cytotoxic in the GLP-1 receptor inverse agonist counter-screen | 410,000 compounds, 0.13% hits | AID 624418 | HEK293 cAMP-luciferase reporter cells, luminescence, 24 h | Potency, µM (titrated, usually from 38.3 µM), most hits filed as inhibitors;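 also: loss of luciferase light is scored as toxicity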
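Cells in DMEM/10% Nu serum/1% pen-strep, 1536-well format. Pre-incubated 12 h, dosed with 23 nL compound, incubated a further 24 h. Luciferase detection, 12 min at room temp, luminescence.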
ClpP mod – qHTS Assay for Activators of ClpP; Potency, µM (series often up to 57.5 µM); purified B. subtilis ClpP, FRET peptide cleavage, 20 min; ATP-dependent Clp protease proteolytic subunit (Bacillus subtilis (strain 168)), P80244; 340,000 compounds, 1.9% hits; AID 651965, 2013; active = well fitted falling curve with a large enough effect; inconclusive = small, poorly fitted or top-dose-only effect; inactive = no such curve, though single readings can be large or run the other way; also: the source files actives as falling curves though it sought activators and does not explain the sign; nearly all actives have a fitted effect of over 65% in size
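Buffer: 100 mM Tris/HCl pH8, 100 mM KCl, 0.05% low protease BSA, 2.5% glycerol, 0.01% Tween-20. ClpP 10 microg/mL final; 20 min RT; delta FRET normalized to ADEP and DMSO controls.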
GLP-1R agonist – GLP-1 receptor (human) agonism; P43220; HEK293 GLP-1R CRE-luciferase, luminescence, 4-6 h; cells express a hypersensitive GLP-1R form; Potency, µM (top dose mostly 45.6 µM), usual class: activators; 380,000 compounds, 0.007% hits; AID 624172
Target sequence (P43220 whole entry, looked up): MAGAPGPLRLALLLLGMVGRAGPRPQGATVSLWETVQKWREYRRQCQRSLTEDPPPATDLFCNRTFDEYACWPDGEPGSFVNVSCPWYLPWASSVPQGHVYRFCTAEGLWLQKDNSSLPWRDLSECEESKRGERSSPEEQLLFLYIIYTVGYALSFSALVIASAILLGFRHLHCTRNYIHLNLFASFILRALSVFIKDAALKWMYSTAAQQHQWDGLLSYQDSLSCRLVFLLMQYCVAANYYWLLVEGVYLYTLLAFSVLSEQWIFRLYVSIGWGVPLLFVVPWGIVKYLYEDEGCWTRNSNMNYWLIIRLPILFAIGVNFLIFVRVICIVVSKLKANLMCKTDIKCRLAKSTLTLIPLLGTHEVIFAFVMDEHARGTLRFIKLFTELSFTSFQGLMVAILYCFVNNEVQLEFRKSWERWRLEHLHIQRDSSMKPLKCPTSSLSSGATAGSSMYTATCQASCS
GLP1R inv ag – inverse agonists of human GLP-1 receptor; P43220; HEK293 GLP-1R CRE-luciferase, luminescence, 24 h; GLP-1R form is constitutively active; Potency, µM (top dose mostly 38.3 µM), hits mostly inhibitors; 410,000 compounds, 1.6% hits; also: nearly all actives have a fitted effect of over 55% in size
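Inverse agonists were sought by their lowering of basal cAMP reporter luciferase output in HEK293 cells stably carrying constitutively active human GLP-1R, after 24 h compound treatment.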
Numbers stand for hits; n = inactive; u = inconclusive; x = no result given. This is a sample that favours compounds with a hit; in the whole collection about 3.2% have one here. Unless noted, calls follow the shape of the dose curve; as a rule, active = well fitted curve in the direction sought with a large enough effect; inconclusive = small, poorly fitted or top-dose-only effect, or another doubt; inactive = no such curve, though single readings can be large; an effect the other way counts as inactive or inconclusive.

SMILES	GLP1R cytotox	ClpP mod	GLP-1R agonist	GLP1R inv ag
COc1ccc(CC2S/C(=N/N=C/c3ccccc3O)NC2=O)cc1 (stereo not drawn)	u	n	n	2.5µM
Clc1ccc(CN2C3=NCCCN3c3ccccc32)cc1	n	n	n	u
CCN1CCN(c2ccc(NC(=O)c3ccc([N+](=O)[O-])o3)cc2Cl)CC1	5.6µM	x	n	n
CCOC(=O)Cn1c(-c2ccccc2)cc(SC)c(C#N)c1=O	n	x	n	10µM
O=C(COc1ccc2oc(-c3ccccc3)cc(=O)c2c1)NCc1ccco1	n	35µM	n	n
O=C(NNC1=C(C(=O)C(F)(F)F)CCC1)c1ccccc1Cl	u	28µM	n	u
Cc1nc(N2CCN(c3ccccn3)CC2)c2c(C)c(C(=O)Nc3ccc(Cl)cc3)sc2n1	n	n	n	n
O=C(C1COc2ccccc2O1)N1CCN(c2nc3c(F)cccc3s2)CC1 (stereo not drawn)	n	n	x	u
Cc1ccc(Cl)cc1N1CCN(C(=O)c2ccc(CS(=O)c3ccccc3)o2)CC1 (stereo not drawn)	u	n	x	u
Oc1cccc(-c2c3nc(c(-c4cccc(O)c4)c4ccc([nH]4)c(-c4cccc(O)c4)c4nc(c(-c5cccc(O)c5)c5ccc2[nH]5)CC4)C=C3)c1	x	x	n	x
N=C1C(c2nc3ccccc3s2)=C(O)CN1Cc1ccccc1	u	n	n	n
CCN1CC(CN(C)Cc2cn(-c3cccc(C)c3)nc2-c2cccc(F)c2)CC1=O (stereo not drawn)	n	n	u	10µM
CC1Cc2cc(S(=O)(=O)NCCc3ccccc3)ccc2N1C(=O)C1CCC1 (stereo not drawn)	n	n	x	n
Cc1ccc(-c2cc(-c3ccc4c(c3)OCO4)c(C#N)c(N)n2)o1	n	35.5µM	n	n
CC(=O)Oc1c(-c2ccc(Br)o2)oc2ccccc2c1=O	n	x	n	5.6µM
CCOc1ccc2[nH]c3c(NCCN(CC)CC)ncnc3c2c1	n	n	n	u
CCn1c(C)c(C)c2cc(C(=O)NCC(C)c3ccccc3)ccc21 (stereo not drawn)	n	n	x	u
CCN(c1ccccc1)S(=O)(=O)c1cc(C(=O)NCC(c2ccco2)N2CCCCC2)ccc1C (stereo not drawn)	u	n	n	8.9µM
Cc1ccc(Nc2c(-c3ccco3)nc3ccc(C)cn23)cc1	n	6.3µM	x	n
Cc1cc(C)n2nc(NCc3cccc(Br)c3)nc2n1	n	14µM	n	n
Cc1ccc(CN2CCNC(=O)C2CC(=O)NCc2cc(C)n(C)n2)cc1 (stereo not drawn)	n	31.6µM	n	n
COc1ccc2c(CNCc3ccccc3OC)c(C(=O)O)n(Cc3ccc(F)cc3Cl)c2c1	n	n	x	n
COc1ccc(C2/C=C\CN(C(=O)C3CCCC3)[C@H](Cc3ccccc3)C(=O)N2Cc2ccc(F)cc2)cc1 (stereo partly drawn)	n	n	n	4.5µM
Cc1ccccc1NC(=O)c1c(C)[nH]c(=S)c(C#N)c1-c1ccco1	n	14µM	n	n
COc1cc2cc(CN(CCN3CCCC3)C(=O)Nc3ccc(F)cc3)c(=O)[nH]c2cc1OC	n	14.1µM	n	n
SMILES	GLP1R cytotox	ClpP mod	GLP-1R agonist	GLP1R inv ag
COc1cc(OC)c(C(=O)OCC(=O)NC23CC4CC(CC(C4)C2)C3)cc1OC	n	n	n	u
CCN(CC)S(=O)(=O)c1ccc(NC(=O)CCc2c(C)nc3cc(-c4ccc(Cl)cc4)nn3c2C)cc1	n	16µM	x	n
Cc1ccc(N2CCN(C(=O)c3cnn(-c4ccc(F)cc4F)c3C3CCN(C(=O)OC(C)(C)C)CC3)CC2)c(C)c1	n	n	x	n
Cc1ccc(OCC(=O)Nc2ccccc2OCc2cc(=O)n3ccccc3n2)cc1C	n	n	x	n
CCCNC(=O)NS(=O)(=O)c1cnccc1Sc1ccc(Cl)c(Cl)c1	n	22µM	n	n
Cc1cccc(N2C(=O)CSC23C(=O)N(CC(=O)NCCc2ccccc2)c2ccccc23)c1 (stereo not drawn)	n	n	n	n
C=C1C=C(C(F)F)n2ncc(C(=O)NCc3ccccc3OC)c2N1	x	n	x	x
Cc1ccc(-c2cn3nc(C)c(C)nc3n2)cc1	n	n	n	1.41µM
O=C(COc1ccc2ccccc2c1)NC1CC(=O)N(c2ccc(F)cc2)C1 (stereo not drawn)	n	n	x	n
c1coc(CNc2ncnc3c2[nH]c2ccccc23)c1	x	n	x	x
CC(=O)c1ccc(NC(=O)CN(C)S(=O)(=O)c2cc3c(cc2Cl)NC(=O)CO3)cc1	n	n	x	n
